Over roughly 25,000 sequences, “ln(normalized median fluorescence intensity)” has its median near 7.1; the highest 2% begin near 10. This is one part of a sample in which the highest values are shown more often than they occur.

The values below come from the supplement of paper PMC11417369.

The assay relates to PfSIP2 AP2 domain 1 (GST-tagged). Briefly: gcPBM binding intensity (ln(normalized median fluorescence intensity)); higher = stronger DNA binding. An outline of the steps: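 An Agilent 4 × 180k array of primer-extended double-stranded 36-bp intergenic genomic probes, with negative controls, was incubated for 1 h with GST-tagged P. falciparum DNA-binding domains expressed in E. coli. Alexa488 anti-GST antibody detected bound protein, scanned at 488 nm. Binding intensity is the highest Masliner-normalised natural-log median intensity across replicate spots of either probe orientation.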
As for “TTATTTAAAAAATTTTTAAATATACAAAAAAAAAAA [TGCATGCA_negctrl_site464]”, the “gcPBM binding intensity (ln)” value was 6.88. On to “TATGAATTTATCTACAACATTTGAAATAAATTAAAA [CACACA_negctrl_site79]”, for which the “gcPBM binding intensity (ln)” value came out at 6.72. With “ATATAAATATAGTGTGCACACACATAATATATATAT [CACACA_site8713]”, the “gcPBM binding intensity (ln)” value was 8.66. Next, “ATATATTTTAGGAGAGTGCATTTAATATTATTTAAT [GTGCAC_site9444]”: 8.99; “CTTTCTATATAAAATCGTACATATATAATATTATAT [XGTACX_site5807]”: 7.3; “ATATGGAATGATCATAGTACATAATTTAAAATTTTA [XGTACX_site3568]”: 6.74. Consider “TATGTGCACCCATGTACATGCGGACATATGTTATAT [TGCATGCA_site383]”, for which the “gcPBM binding intensity (ln)” value is 12. The figure for “ACTATTTTCTTCAAAACATGCACCACATAAACATAA [TGCATGCA_site200]” is 10.5. Next, “TACAAATATATATGCACACACATATCTGTATATGTG [CACACA_site5663]”: 7.66; “ATAGTAATGCATAAATATATATTATATATATATATA [XGTACX_negctrl_site576]”: 9.1; “ATTTAATTCGTACATACACACGCACATATATATATA [CACACA_site8415]”: 8.85. As for “TATTTATTTATGTGTTGTACAAATAAATAGAGGTAT [XGTACX_site6408]”, the “gcPBM binding intensity (ln)” value turned out to be 7.35. Next, “TACAAAATATATATGACACACATAAAAAAAAGTATA [CACACA_site1373]”: 6.96; “ATAGTTTAATTTATATGTACATATAATATTGATTTG [XGTACX_site7520]”: 7.29; “ATATATAATTAATTTTGTACACATAAAAAAAAAAAT [XGTACX_site6647]”: 7.25.

Consider “TTTATATGTATTAAGTGTACACATATAATGTGTTTG [XGTACX_site6629]”, for which the “gcPBM binding intensity (ln)” value was 7.29. With “AAATAACAAAAGAAGGTGCTCATAAAAATTCATACA [GTGCAC_site9864]”, the “gcPBM binding intensity (ln)” value came out at 8.23.

In the case of “AAGAACAAATATGAGGTGCAACACAATATATTATTA [GTGCAC_site9965]”, the “gcPBM binding intensity (ln)” value came out at 10.5.

As for “TTTATTTTAAAATATAGTACGCAAATAAAAATAAAT [XGTACX_site7783]”, the “gcPBM binding intensity (ln)” value came out at 7.33.

As to “CATTTTGTAAGATATGCACACATGGATCATATTTTA [CACACA_site423]”, the “gcPBM binding intensity (ln)” value amounted to 6.94.

As to “ATAAAATAAAATAAATGTACACGAAAAAAAATATTT [XGTACX_site3747]”, the “gcPBM binding intensity (ln)” value turned out to be 7.25. On to “TTTTTTTTTTTTTTTTTTTTTTTTTTATGATATATA [GTGCAC_negctrl_site365]”, for which the “gcPBM binding intensity (ln)” value was found to be 6.82. Regarding “ATTTTTATGTTGAAAAGTACTTGAATCCCATGTAAC [XGTACX_site4453]”, the “gcPBM binding intensity (ln)” value came to 7.09. The figure for “TAAAATTTTATAAAGGAACACACATTTTTTTTTTTT [CACACA_site8740]” is 6.87; for “ACACATGTATTTGGTGCATGTTGTTAAAAAAATATT [TGCATGCA_site795]” it is 10.8; for TAGGTACATAAATTGGTGCAAAGTGTACATATATAT it is 9.97.

With “ATCATAAATTATTATACACACAATACGTGACCTATT [CACACA_site1906]”, the “gcPBM binding intensity (ln)” value is 7.06. The figure for “AATTATTGTGAAGGGAAAACAAAAAAGTTTATAATT [CACACA_negctrl_site1337]” is 6.87. Next, “TCATATATATTATACACACACATATATAAATATATA [CACACA_site967]”: 7.03; “ATGGAATATTTCATGATTTTTTTAATTTTTTTATTG [XGTACX_negctrl_site55]”: 6.6; TATATTATATATATACTGCACTGTTTTACAAAATTA: 8.44. Take “AAAGAAATAAGGTGCACACATATACATATATATATA [CACACA_site429]”: the “gcPBM binding intensity (ln)” value came out at 11.9.

Take “AAAAAAAAAAAAAAAGTGCACTGAAAATATATTGAA [GTGCAC_site9395]”: the “gcPBM binding intensity (ln)” value came out at 10.9. Next, “TGGCACTAAAAAAATAAACACACAGATTTATATAAT [CACACA_site8386]”: 6.8.

On to ACATATAAATATTGTGTGCACACACATAATATATAT, for which the “gcPBM binding intensity (ln)” value is 8.29. The figure for ATATATATATATATAGTGCATAATGTTTTAATAGAT is 9.54; for “ATATAAAAATACAGGTGTACATTTTTTCATATTTAT [XGTACX_site6959]” it is 7.18; for “TATAATGTATGTAGTGCACACCTCTATAATATATTA [CACACA_site8560]” it is 10.3. The figure for “TTCATATTATAGTGCACACAAAAATATATATATGGT [CACACA_site2855]” is 10.7; for ATACTATTTAAATGGGTGCTAAAAATAACAAAAATT it is 8.88; for “TTTATTTTATCATTTGCACACGCACCCCCACATAAA [CACACA_site8007]” it is 11.5. The figure for ATAATTAAGTTATGTGTGCACTGTTAAAAATAAATG is 10.4; for “TTTTTTTTTTTCTTTGCACACAGATAACTTGAAATT [CACACA_site2184]” it is 7.2; for “ATTATAAATATCAGTGCACACATTTCTACGCAAAGT [CACACA_site4420]” it is 10.4.

As for “ACAAGCTTTCATAAGGTGCAATGATTTAACAAAAAA [GTGCAC_site9726]”, the “gcPBM binding intensity (ln)” value was 10.1. Regarding TTATCATTTGCCATTGTGCACTTATATGCTCACATT, the “gcPBM binding intensity (ln)” value was 10.2. With “CCAATGTTTTCTTGTGTACACATCATTAAAGAAAAA [CACACA_site5300]”, the “gcPBM binding intensity (ln)” value was 7.96.

“TGATATTATTATAAGGTGCTTAAAAATAAAGATAAT [GTGCAC_site9539]”: the “gcPBM binding intensity (ln)” value was 7.78. The figure for “TATTATATATATGCACGTACAAAAATAATAAAGGTA [XGTACX_site3506]” is 7.71; for “AATATTGTATATAATAAACACACAATATTAAAAATA [CACACA_site8262]” it is 6.99; for “ACATATATATATATATATAATATTTTATATTTATTA [CACACA_negctrl_site713]” it is 7.49.

Regarding “TACAAATATATATGCACACACATATACATACAGATA [CACACA_site5238]”, the “gcPBM binding intensity (ln)” value came to 7.27. On to “CCCCCCCACGAACACACACACATACATACCACATAT [CACACA_site7149]”, for which the “gcPBM binding intensity (ln)” value turned out to be 9.05. Next, “AGTGCATAATATTTATGTACGTATCACATATATTTT [XGTACX_site5166]”: 9.05. The figure for “GTTCTAAATATTATTGCATGTTGCACGTTTCTCTGT [TGCATGCA_site159]” is 7.65. Turning to “TTGTATATATTTCCTTGTACGTAATAATTCTTATTG [XGTACX_site3938]”, the “gcPBM binding intensity (ln)” value is 7.19. The figure for “ACCCATTGCTCACGTGCACACATAGAAAAATAATTC [CACACA_site4389]” is 10.1. Consider “AAAAAAAAAAAAAAAGTGCACAGTCGTTTTAAAAAA [GTGCAC_site9848]”, for which the “gcPBM binding intensity (ln)” value is 10.7. Regarding TTTATTTTGTTTATGGTGCATTTTATGTAAATATAT, the “gcPBM binding intensity (ln)” value is 10.8. As for TTTTGTTATTTTTCAGTGCAATATGATAATAATATA, the “gcPBM binding intensity (ln)” value was found to be 7.72.

As to “TACGTTATGTTGAATAGTACAATTTGGTGAACAGGT [XGTACX_site1729]”, the “gcPBM binding intensity (ln)” value is 7.51. Next, “TTATATTATTCGTGTGTGCACGATATTTCATAATTG [GTGCAC_site9767]”: 8.96; “TCCCTGATGTTATTTAATATACCATAAAAAAAAAAA [CACACA_negctrl_site1472]”: 7.22; AAAAACAAACTGTGCATGCACCAAAAAAAAAAAAAA: 10.4. Next, “GAACAAATTAAATAGGTGCATTAACATGTTCTATTT [GTGCAC_site9729]”: 10.4. Next, “TGTGCCCAAAATTATGCACACACCTAAAATTAATTT [CACACA_site2914]”: 7.79; AAAAAAAAAAAATACGTGCACTATGATATATTATAT: 10.3; “TGCATTTTACTTGTTACACACATATAAAATTAACCA [CACACA_site7387]”: 7.11.

“TTTTGTAATGTGAATATTTGTATATTATTTGTATAT [CACACA_negctrl_site1677]”: the “gcPBM binding intensity (ln)” value came out at 7.03. Next, “GGTATTTTCACATATAGTACACAAAAATAAAATAAA [XGTACX_site2139]”: 7.79. Next, “ATTTTATGAAATGTTGCACACAAAAAACAACATGTT [CACACA_site8408]”: 7.66; “AATGTACACCCACCCACACACAAACAAATATATATA [CACACA_site5521]”: 7.62. Next, “TAAAAAATAAGATATACACACATATATTTATTTATA [CACACA_site7158]”: 6.72; “ATTAAATGCACATATACACACACCCAATTTTAAGTT [CACACA_site3049]”: 7.4; “TAAAGAAAAATATAAAGTACAAAAATAAAAAAAATA [XGTACX_site8226]”: 6.93. In the case of ATTATTTATATTATGGTGCATAATTTTGGGTTTCTT, the “gcPBM binding intensity (ln)” value turned out to be 10.2. Next, “TACAAATATATAAAATGTACATATATATACATATTA [XGTACX_site3029]”: 6.92; “ATATAATATTAGTGCACACACAAAAATGTACTAAAC [CACACA_site632]”: 10.9; “GGCATTTTATGAAGTAGTACCATAAATATTAAAGAT [XGTACX_site5287]”: 7.32. Next, “ATTTATATAAAGAATGTACACACAGAAATGCACCCA [CACACA_site8715]”: 11.8; “TTTATAATTTATATCACACACATATATATATAGTAA [CACACA_site8]”: 7.05; ATACAGTTGCATATGGTGCACGAATAATACACCTAT: 11.3. The figure for “TATATATTGTTATATACACACATGTATTTAAAAAAT [CACACA_site5737]” is 6.91; for CATTATGTACAAAAAGTGCAATATATATTAACACTG it is 8.23. Consider “AATTTAATATAATGCACACATAAAAAAAAATTCAAA [CACACA_site2062]”, for which the “gcPBM binding intensity (ln)” value amounted to 7.16.

As for “ATATACATATCAATGTAATATTATATACTTTTTTAG [CACACA_negctrl_site816]”, the “gcPBM binding intensity (ln)” value was found to be 6.77. Next, “TATATATATATATAATGTACTTATATTTTTTTGAGG [XGTACX_site2638]”: 9.46.

Take “TTTATATAATTTTTTTGTACATATATATGAATACAT [XGTACX_site2316]”: the “gcPBM binding intensity (ln)” value amounted to 7.11.

Turning to “TATAGATAAGAATATGCACACATTTTATTTTTTTTT [CACACA_site1982]”, the “gcPBM binding intensity (ln)” value came to 7.16.

Turning to “ATCTATCATATTTATGCACACAAAAATAATTAATTC [CACACA_site8837]”, the “gcPBM binding intensity (ln)” value turned out to be 7.35.

Regarding “TATATATATACTTAATGTACATATATATATATATAT [XGTACX_site3102]”, the “gcPBM binding intensity (ln)” value came out at 9.75. The figure for “ATATAATAACATAACACACACATGTATTTATAGGTG [CACACA_site359]” is 6.97.
